# Results as given in PubChem BioAssay (NCATS).
# Inconclusive results are not listed. Unmarked numbers belong to inactive results. Activity calls are given as the source filed them. Calls follow the shape of the dose curve; as a rule, active = well fitted inhibition curve with a large enough effect; inconclusive = small, poorly fitted or top-dose-only effect; inactive = no such curve, though single readings can be large or run the other way.
# Biological target: Glutaminase kidney isoform, mitochondrial (Homo sapiens) (UniProt O94925)
# Sequence (O94925 whole entry, looked up, canonical isoform): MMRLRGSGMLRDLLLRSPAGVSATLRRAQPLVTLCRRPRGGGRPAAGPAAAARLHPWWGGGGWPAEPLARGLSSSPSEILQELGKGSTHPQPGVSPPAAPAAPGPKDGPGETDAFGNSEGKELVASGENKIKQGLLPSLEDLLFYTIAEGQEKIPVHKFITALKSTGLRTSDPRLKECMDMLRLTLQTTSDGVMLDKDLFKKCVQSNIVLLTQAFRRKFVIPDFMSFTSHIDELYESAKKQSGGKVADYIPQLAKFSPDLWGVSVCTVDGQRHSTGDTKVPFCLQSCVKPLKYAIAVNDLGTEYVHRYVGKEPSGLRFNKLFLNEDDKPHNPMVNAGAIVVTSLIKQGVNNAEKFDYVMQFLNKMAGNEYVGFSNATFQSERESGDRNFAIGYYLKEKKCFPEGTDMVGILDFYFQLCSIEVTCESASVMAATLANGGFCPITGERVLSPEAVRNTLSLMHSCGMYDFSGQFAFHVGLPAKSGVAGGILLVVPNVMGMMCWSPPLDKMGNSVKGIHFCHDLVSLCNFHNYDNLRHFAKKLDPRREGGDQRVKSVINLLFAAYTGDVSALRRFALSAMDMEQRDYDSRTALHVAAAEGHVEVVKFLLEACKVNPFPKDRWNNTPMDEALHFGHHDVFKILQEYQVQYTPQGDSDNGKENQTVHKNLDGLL
# Assay: qHTS for Inhibitors of Glutaminase (GLS): LOPAC Validation (AID 624146); also: nearly all actives have a fitted effect of over 60% in size;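 as to activity change, negative = inhibition: glutamate product detected by oxidase and peroxidase coupled Amplex red fluorescence gain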
# Details: glutaminase enzyme activity inhibition; series mostly up to 46.1 µM; activity change, negative = inhibition: at the top concentration
# Description: Glutaminase (GLS) catalyzes the hydrolysis of glutamine into glutamate and ammonia. It plays a critical role in glutaminolysis, which is an important energy source for proliferating cells. It was shown that c-Myc, an oncogenic transcription factor known to regulate microRNAs and to stimulate cell proliferation, increases glutamine metabolism by stimulating the expression of GLS via direct suppression of miR23a and miR23b.
# GLS is also thought to play a pathogenic role on HAD using a human HIV-1 infected macrophage system. […] GLS inhibition limits glutamate release and provides neuroprotection against HIV-1 infected macrophages.
# The overall goal of this project is to identify small molecule inhibitors of GLS through quantitative high throughput screening (qHTS) of the MLSMR. A validated potent and selective inhibitor can be used as a tool molecule to further study the pharmacology of its target as well as explore its potential therapeutic application in cancer and inflammatory neurological disorders, such as HIV1-associated dementia (HAD) and multiple sclerosis.
# NIH Chemical Genomics Center [NCGC]
# NIH Molecular Libraries Probe Centers Network [MLPCN]
# Assay Submitter (PI): Barbara S. Slusher, Johns Hopkins University
# Three 3 uL of hKGA is dispensed into black well 1536-well plates in 45 mM KH2PO4 (pH 8.2), 0.02% Tween-20. Then 23 nL of compounds are added through pin tool transfer. To this, 1 uL of 1mM L-Glutamine and 1 uL of a solution of L-Glutamateoxidase, HRP, Amplex red are added. Plate is centrifuged for 25 sec before an initial fluorescence read is obtained on the ViewLux, after 30 min of RT incubation, the final read is taken on the ViewLux.
# % is scaled to controls: 0 for no effect and ±100 for the full control effect; potency is read from the fitted curve at half-maximal effect.
Compound,"activity change, negative = inhibition [%]",Potency
NCC(O)c1ccc(O)cc1 (stereo not given),-17.1,–
c1ccc2c(c1)OCC(C1=NCCN1)O2 (stereo not given),-43.2,–
CCCN1CCC[C@@H]2Cc3nc(N)ncc3C[C@H]21,-9.55,–
CCCC(C)(COC(N)=O)COC(=O)NC(C)C (stereo not given),4.1,–
O=c1[nH]c2ccccc2n1CCCN1CCC(n2c(=O)[nH]c3cc(Cl)ccc32)CC1,-22.4,–
Cc1ncc(CNC(=O)N(CCCl)N=O)c(N)n1,-20.4,–
O=C1NCN(c2ccccc2)C12CCN(CC1COc3ccccc3O1)CC2 (stereo not given),-12.4,–
Cc1cccc(C)c1NC1=NCCCS1,16.3,–
COC[C@H]1OC(=O)c2coc3c2[C@@]1(C)C1=C(C3=O)C2CCC(=O)[C@@]2(C)C[C@H]1OC(C)=O (stereo not given in full),–,11.2 µM (active)
O=c1[nH]c2ccccc2n1C1CCN(CCCC(c2ccc(F)cc2)c2ccc(F)cc2)CC1,-8.93,–
c1ccc(C2CC2)c(OCC2=NCCN2)c1,-1.17,–
Nc1ccncc1,-5.98,–
C[C@@H]1O[C@@H](O[C@H]2C[C@@H](O)[C@]3(CO)[C@H]4[C@H](O)C[C@]5(C)[C@@H](C6=CC(=O)OC6)CC[C@]5(O)[C@@H]4CC[C@]3(O)C2)[C@H](O)[C@H](O)[C@H]1O,-6.77,–
CC(=O)[C@H]1CC[C@H]2[C@@H]3CC[C@H]4C[C@H](O)CC[C@]4(C)[C@H]3C(=O)C[C@]12C,-5.36,–
N#CC(C#N)=Cc1ccc(O)c(O)c1,–,0.355 µM (active)
CC(O)(CS(=O)(=O)c1ccc(F)cc1)C(=O)Nc1ccc(C#N)c(C(F)(F)F)c1 (stereo not given),-8.23,–
NCC1(CC(=O)O)CCCCC1,-1.05,–
NN=C(N)N,–,inactive
COc1ccccc1N1CCNCC1,-1.01,–
CC(=O)[C@H]1CC[C@H]2[C@@H]3CC[C@H]4C[C@](C)(O)CC[C@]4(C)[C@H]3CC[C@]12C,-3.06,–
COc1ccc(C(CN(C)C)C2(O)CCCCC2)cc1 (stereo not given),10.3,–
NCC(CC(=O)O)c1ccc(Cl)cc1 (stereo not given),1.27,–
CCCN1CCC[C@@H]2Cc3[nH]ncc3C[C@H]21,–,inactive
C=C(C)[C@H]1Cc2c(ccc3c2O[C@@H]2COc4cc(OC)c(OC)cc4[C@@H]2C3=O)O1,–,11.2 µM (active)
Cc1cccc(C)c1NC(=O)CN1CCCC1=O,-31.7,–
